The record followed here is PubChem BioAssay (NCATS).

“And” between values parts separate entries of the source, which are not always exact repeats. Equal entries are not always repeated. Results filed as inconclusive are left out. The source made the active and inactive calls. Unless noted, calls follow the shape of the dose curve; as a rule, active = well fitted curve in the direction sought with a large enough effect; inconclusive = small, poorly fitted or top-dose-only effect, or another doubt; inactive = no such curve, though single readings can be large; an effect the other way counts as inactive or inconclusive.

Test [1] in a line: qHTS assay for small molecule agonists of retinoid X receptor alpha signaling (AID 588544). As to conditions: HEK293T RXRa-UAS-bla, beta-lactamase reporter, 18 h; 530 nm emission.
Test [2] deals with Thyroid hormone receptor beta (Homo sapiens) (UniProt P10828). The experiment in a line: qHTS assay for small molecule agonists of thyroid hormone receptor beta signaling (AID 588545; calls by dose curve;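 also: 0% = DMSO only and 100% = 10 nM T3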). In short, it runs like this:
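Compounds were tested as agonists in TR-UAS-bla-GripTite HEK 293 cells. After 18 hrs at 37 C, CCF4 substrate was added and fluorescence read after 2 hrs at room temperature.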

The nature of test [3]: qHTS assay for small molecule antagonists of retinoid X receptor alpha signaling (AID 588546; active = well fitted inhibition curve with a large enough effect in the signal ratio, with a control signal flat, not every such curve was filed as active; the % refers to the signal ratio;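 also: cells stimulated with 9-cis-retinoic acid as agonist; % is scaled to controls: 0 for no effect and ±100 for the full control effect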). As to conditions: HEK293T RXRa-UAS-bla, beta-lactamase ratio, antagonist mode; measured here: W530 green channel, cytotoxicity proxy. In short, it runs like this:
(§1)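 Beta-lactamase reporter inhibition, read as CCF4 fluorescence ratio (ex 405, em 460/530 nm) after 2 h at RT. HEK293T UAS-bla cells, 2500/well, were stimulated with 9-cis-RA at 500 or 100 nM final alongside test compound for 18 h at 37 C.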
(qHTS replaces the single test concentration by a dilution series.)

The target in test [4] is Retinoic acid receptor RXR-alpha (Homo sapiens) (UniProt P19793). Described as above. As to conditions: HEK293T RXRa-UAS-bla, beta-lactamase ratio, antagonist mode. The essentials: as §1
Test [5] has as its target Voltage-gated inwardly rectifying potassium channel KCNH2 (Homo sapiens) (UniProt Q12809). The experiment in a line: qHTS Assay for Small Molecule Inhibitors of the Human hERG Channel Activity (AID 588834).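 Also: top concentration of the series differs between compounds; % is scaled to controls: 0 for no effect and ±100 for the full control effect; lower thallium flux fluorescence means stronger hERG block; nearly all actives have a fitted effect of over 50% in size.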 The essentials:
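Thallium-flux (FluxOR) read-out on FDSS: fluorescence read 10 s before and 2 min after stimulation buffer. hERG-BacMam-transduced U2OS cells, compound exposure about 10 min. AC50 by standard Hill equation.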

Test [6] is described as follows: qHTS assay for small molecule activators of the p53 signaling pathway (AID 651743; active = well fitted activation curve with a large enough effect in the signal ratio, not every such curve was filed as active; the % refers to the signal ratio; also: series mostly up to about 92 µM; % of control where 0% means no effect). As to conditions: HCT-116 p53RE-bla, beta-lactamase FRET ratio, 16 h; stronger effect = higher value. In short, it runs like this: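 After 16 hours compound treatment at 37 C, HCT-116 cells stably expressing p53RE-driven beta-lactamase were loaded with LiveBLAzer B/G FRET substrate for 2 hours at room temperature. Fluorescence intensity served as the p53 activation read-out.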

A short description of test [7]: qHTS assay for small molecule activators of the nuclear factor-kappa B (NF-kB) signaling pathway (AID 651749; active = well fitted activation curve with a large enough effect in the signal ratio; the % refers to the signal ratio; also: series mostly up to about 77 µM; % of control where 0% means no effect). As to conditions: NF-kB-bla ME-180 cells, beta-lactamase FRET ratio, 16 h; stronger effect = higher value. The essentials: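 Activation measured after 16 hr compound treatment at 37C, 5% CO2, of 2,000 ME-180 cells/well stably expressing an NF-kB response element–driven beta-lactamase reporter, via FRET-disruption fluorescence.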

Test [8] is described as follows: qHTS assay for small molecule disruptors of the mitochondrial membrane potential - 5 hr assay (AID 651755; calls by dose curve; also: % is scaled to controls: 0 for no effect and ±100 for the full control effect; nearly all actives have a fitted effect of over 40% in size). In short, it runs like this:
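Membrane-potential dye readout: red aggregate (540 ex/590 em) versus green monomer (490 ex/535 em) fluorescence after 30 min dye loading, following 5 hr compound exposure at 37C of overnight-plated HepG2 cells.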

The target in test [9] is Tumor necrosis factor (Homo sapiens) (UniProt P01375). In words: qHTS assay to identify small molecules that stimulate Tumor Necrosis Factor-alpha (TNF-alpha) secretion (AID 651757; active = well fitted curve in the direction sought with a large enough effect in the signal ratio; the % refers to the signal ratio; also: 0% is about no effect). The essentials: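 Human monocytic THP-1 cells are plated, treated with compound and held at 37 C for 17 hrs. Labeled anti-TNF-alpha antibody mixture is then added; after 3 hr at room temperature, TR-FRET signal reports secreted TNF-alpha.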

Test [10] in a line: qHTS assay for environmental chemicals that activate the Aryl hydrocarbon Receptor (AhR) signaling pathway (AID 651777). Also: nearly all actives have a fitted effect of over 15% in size. Also: potency is read from the fitted curve at half-maximal effect. As to activation: % of control where 0% means no effect. The conditions noted are these: 1A2-DRE human hepatoma cells, luciferase, 24 h; activation: stronger effect = higher value. The essentials:
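Measured luciferase activity, read 30 min after One-Glo addition at room temperature, from human hepatoma cells bearing a dioxin response element–CYP1A2 promoter reporter and exposed to compound for 24 hr at 37 C.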

The target in test [11] is Peroxisome proliferator-activated receptor alpha (Homo sapiens) (UniProt Q07869). The experiment in a line: qHTS assay for small molecule agonists of the peroxisome proliferator-activated receptor alpha (PPARalpha) signaling pathway (AID 651778). Also: % of control where 0% means no effect. The conditions noted are these: PathHunter PPARalpha complementation, chemiluminescence, 6 h; stronger effect = higher value. The essentials:
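Chemiluminescence from complemented enzyme reported PPARalpha activation in cells after 6 hr of compound treatment at 37 C. The detection reagent was incubated for 60 min at room temperature, and compounds were scored as agonists.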

Test [12] has as its target Nuclear receptor ROR-gamma (Homo sapiens) (UniProt P51449). In words: qHTS assay for small molecule antagonists of the retinoid-related orphan receptor gamma (ROR-gamma) signaling pathway (AID 651802).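 Also: CHO cells with doxycycline-induced ROR-gamma expression; series mostly up to about 92 µM; % is scaled to controls: 0 for no effect and ±100 for the full control effect; nearly all actives have a fitted effect of over 60% in size.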 The essentials:
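Steps: cells dispensed; compound or DMSO transferred by pin tool; doxycycline added to induce the ROR response element-driven luciferase; plates held 16hr at 37C; ONE-Glo added and luminescence measured.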

Test [13] can be described thus: qHTS assay for small molecule agonists of the antioxidant response element (ARE) signaling pathway measured by Nrf2-dependant transcriptional activity - cell viability counter screen (AID 720653; active = well fitted curve in the direction sought with a large enough effect in the repeat runs; an effect the other way counts as inactive or inconclusive; also: % is scaled to controls: 0 for no effect and ±100 for the full control effect). As to conditions: ARE-bla HepG2 viability, CellTiter-Glo ATP luminescence, 16 h; stronger effect = lower value. In short, it runs like this:
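Cytotoxicity counter screen: intracellular ATP quantified by CellTiter-Glo luminescence in the same ARE-bla HepG2 plates, after 16 h compound exposure and a 2 h beta-lactamase substrate step.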

Test [14] deals with Thyroid hormone receptor beta (Homo sapiens) (UniProt P10828). In words: qHTS assay for small molecule antagonists of thyroid hormone receptor beta signaling (AID 588547; active = well fitted inhibition curve with a large enough effect in the signal ratio, with a control signal flat, not every such curve was filed as active; the % refers to the signal ratio;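 also: cells stimulated with 0.4 nM T3 agonist during compound exposure; series mostly up to about 77 µM; % is scaled to controls: 0 for no effect and ±100 for the full control effect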). The conditions noted are these: TR-UAS-bla HEK293, beta-lactamase ratio, antagonist mode, 18 h. In short, it runs like this: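 Inhibition of T3-driven (0.4nM final) beta-lactamase reporter activity was measured over 0.59 nM to 92 uM compound after 18 h at 37 C. The cells were GripTite HEK293 TR-UAS-bla in charcoal/dextran-stripped serum, with CCF4 ratio read-out and IC50 from Hill fits.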

The nature of test [15]: qHTS assay for small molecule disruptors of the mitochondrial membrane potential - 1 hr assay (AID 651754; calls by dose curve; also: % is scaled to controls: 0 for no effect and ±100 for the full control effect; nearly all actives have a fitted effect of over 35% in size). The essentials:
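Loss of mitochondrial potential shifts the cationic dye from red mitochondrial aggregates to green cytoplasmic monomers. Cells (HepG2) are treated with compound for 1 hr before a 30 min dye incubation at 37C.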

Test [16] can be described thus: qHTS assay for small molecule agonists of the antioxidant response element (ARE) signaling pathway measured by Nrf2-dependant transcriptional activity (AID 720636; active = well fitted curve in the direction sought with a large enough effect in the repeat runs; an effect the other way counts as inactive or inconclusive;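 also: HepG2 cells with an ARE-driven luciferase reporter; % of control where 0% means no effect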). The essentials: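 In HepG2 cells engineered with an Nrf2-responsive luciferase gene, ARE induction was quantified as luminescence after 16 hr compound treatment at 37 C.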
Test [17] in a line: qHTS assay for small molecule antagonists of the retinoid-related orphan receptor gamma (ROR-gamma) signaling pathway - cell viability counter screen (AID 720652; active = well fitted curve in the direction sought with a large enough effect in the repeat runs; an effect the other way counts as inactive or inconclusive;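 also: CHO reporter cells with doxycycline-induced ROR-gamma expression; series mostly up to about 92 µM; compound exposure lasted 16 hr before ATP read; % is scaled to controls: 0 for no effect and ±100 for the full control effect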). In short, it runs like this: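 Steps: seed CHO cells bearing TET-inducible ROR and ROR response element-luciferase; rest 5 hr at 37 C; add compound, then doxycycline; incubate 16 hr; add CellTiter-Glo and read luminescence as ATP-based viability.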

A short description of test [18]: qHTS assay to identify small molecules that stimulate interleukin-8 (IL-8) secretion (AID 651758; active = well fitted activation curve with a large enough effect in the signal ratio; the % refers to the signal ratio; also: 0% is about no effect). In short, it runs like this:
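Secreted IL-8 measured homogeneously by TR-FRET (two labelled anti-IL-8 antibodies, 1-3 h at room temperature) after a 16 h, 37 C compound treatment of THP-1 cells at 2000 cells/well.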

Test [19] can be described thus: qHTS assay for small molecule agonists of the antioxidant response element (ARE) signaling pathway (AID 651741; active = well fitted activation curve with a large enough effect in the signal ratio; the % refers to the signal ratio; also: potency is read from the fitted curve at half-maximal effect; as to activation: % of control where 0% means no effect). The essentials: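 Beta-lactamase reporter under ARE control in HepG2 cells, 2,000 per well, was induced by 16 h compound treatment at 37 C. Read-out was fluorescence from LiveBLAzer B/G FRET substrate after 2 h at room temperature.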

Sequence of Voltage-gated inwardly rectifying potassium channel KCNH2 (Homo sapiens) (Q12809 whole entry, looked up): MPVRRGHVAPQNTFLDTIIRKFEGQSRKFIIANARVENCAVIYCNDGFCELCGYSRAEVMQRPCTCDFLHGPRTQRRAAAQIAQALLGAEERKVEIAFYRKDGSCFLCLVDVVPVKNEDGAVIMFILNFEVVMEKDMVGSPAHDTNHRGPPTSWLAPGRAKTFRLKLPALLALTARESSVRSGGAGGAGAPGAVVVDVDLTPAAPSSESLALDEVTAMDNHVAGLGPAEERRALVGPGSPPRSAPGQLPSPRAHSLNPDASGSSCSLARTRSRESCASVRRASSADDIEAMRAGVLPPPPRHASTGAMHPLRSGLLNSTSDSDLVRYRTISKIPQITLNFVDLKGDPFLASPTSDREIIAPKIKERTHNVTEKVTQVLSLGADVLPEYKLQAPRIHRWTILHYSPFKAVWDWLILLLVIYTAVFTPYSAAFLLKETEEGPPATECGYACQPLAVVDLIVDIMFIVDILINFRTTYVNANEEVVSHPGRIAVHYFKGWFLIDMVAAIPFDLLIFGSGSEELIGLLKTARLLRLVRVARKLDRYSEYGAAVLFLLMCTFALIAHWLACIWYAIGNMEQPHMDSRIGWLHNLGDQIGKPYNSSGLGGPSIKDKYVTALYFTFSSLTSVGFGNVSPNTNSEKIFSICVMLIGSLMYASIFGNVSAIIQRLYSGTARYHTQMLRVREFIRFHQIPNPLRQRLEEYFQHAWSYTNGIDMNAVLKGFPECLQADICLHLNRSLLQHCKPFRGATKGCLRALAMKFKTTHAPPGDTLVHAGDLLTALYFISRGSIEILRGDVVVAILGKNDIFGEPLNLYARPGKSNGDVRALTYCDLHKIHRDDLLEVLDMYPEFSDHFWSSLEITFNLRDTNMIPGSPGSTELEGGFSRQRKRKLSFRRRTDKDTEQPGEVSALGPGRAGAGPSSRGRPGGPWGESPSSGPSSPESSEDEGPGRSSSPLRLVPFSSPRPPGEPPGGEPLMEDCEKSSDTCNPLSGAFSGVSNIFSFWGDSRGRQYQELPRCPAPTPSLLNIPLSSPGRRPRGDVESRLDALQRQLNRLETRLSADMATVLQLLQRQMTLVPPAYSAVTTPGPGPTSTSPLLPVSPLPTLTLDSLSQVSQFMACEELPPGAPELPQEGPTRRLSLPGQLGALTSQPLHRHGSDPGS
Sequence of Tumor necrosis factor (Homo sapiens) (P01375 whole entry, looked up): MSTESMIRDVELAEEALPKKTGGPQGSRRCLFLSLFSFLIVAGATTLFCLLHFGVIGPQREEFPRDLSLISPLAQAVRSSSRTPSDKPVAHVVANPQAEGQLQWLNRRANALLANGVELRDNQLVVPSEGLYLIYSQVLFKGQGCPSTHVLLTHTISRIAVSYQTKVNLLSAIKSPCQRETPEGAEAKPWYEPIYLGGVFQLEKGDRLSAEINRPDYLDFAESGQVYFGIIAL
Sequence of Nuclear receptor ROR-gamma (Homo sapiens) (P51449 whole entry, looked up): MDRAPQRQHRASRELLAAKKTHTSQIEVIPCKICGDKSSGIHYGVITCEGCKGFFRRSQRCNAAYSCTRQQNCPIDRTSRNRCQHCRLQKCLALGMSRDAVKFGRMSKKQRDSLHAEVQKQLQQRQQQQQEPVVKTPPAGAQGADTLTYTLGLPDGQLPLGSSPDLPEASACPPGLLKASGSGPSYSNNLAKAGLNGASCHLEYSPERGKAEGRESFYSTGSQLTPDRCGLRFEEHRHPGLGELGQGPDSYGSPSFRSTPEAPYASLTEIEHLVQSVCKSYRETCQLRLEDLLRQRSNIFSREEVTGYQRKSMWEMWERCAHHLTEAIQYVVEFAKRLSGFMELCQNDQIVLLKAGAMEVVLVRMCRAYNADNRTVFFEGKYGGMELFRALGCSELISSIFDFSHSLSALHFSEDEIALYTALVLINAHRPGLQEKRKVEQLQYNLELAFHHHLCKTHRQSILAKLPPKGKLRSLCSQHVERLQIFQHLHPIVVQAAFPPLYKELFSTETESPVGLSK
Sequence of Retinoic acid receptor RXR-alpha (Homo sapiens) (P19793 whole entry, looked up): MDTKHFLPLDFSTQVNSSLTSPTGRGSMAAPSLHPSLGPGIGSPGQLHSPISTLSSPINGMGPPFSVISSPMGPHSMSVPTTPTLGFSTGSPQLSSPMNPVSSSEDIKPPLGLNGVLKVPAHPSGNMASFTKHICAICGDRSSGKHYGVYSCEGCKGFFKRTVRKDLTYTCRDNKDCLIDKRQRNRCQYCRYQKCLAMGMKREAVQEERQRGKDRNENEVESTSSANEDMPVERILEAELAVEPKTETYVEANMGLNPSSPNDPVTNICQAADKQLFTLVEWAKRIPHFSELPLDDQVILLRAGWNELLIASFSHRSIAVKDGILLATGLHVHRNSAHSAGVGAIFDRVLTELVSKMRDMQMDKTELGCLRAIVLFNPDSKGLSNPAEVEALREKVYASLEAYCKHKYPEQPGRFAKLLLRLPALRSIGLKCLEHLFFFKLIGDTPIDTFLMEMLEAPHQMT
Sequence of Peroxisome proliferator-activated receptor alpha (Homo sapiens) (Q07869 whole entry, looked up): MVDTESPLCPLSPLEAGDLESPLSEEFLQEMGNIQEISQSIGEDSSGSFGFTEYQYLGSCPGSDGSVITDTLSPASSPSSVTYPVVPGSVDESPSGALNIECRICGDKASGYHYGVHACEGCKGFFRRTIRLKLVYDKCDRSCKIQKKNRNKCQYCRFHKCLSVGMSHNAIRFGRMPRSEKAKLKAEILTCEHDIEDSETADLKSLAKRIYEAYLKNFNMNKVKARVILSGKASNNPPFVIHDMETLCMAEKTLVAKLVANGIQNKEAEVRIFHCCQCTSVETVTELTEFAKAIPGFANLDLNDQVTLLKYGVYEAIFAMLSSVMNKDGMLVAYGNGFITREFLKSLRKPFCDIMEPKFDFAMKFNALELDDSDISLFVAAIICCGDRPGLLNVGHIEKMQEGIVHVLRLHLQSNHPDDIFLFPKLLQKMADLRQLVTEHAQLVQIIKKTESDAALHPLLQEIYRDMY
Sequence of Thyroid hormone receptor beta (Homo sapiens) (P10828 whole entry, looked up): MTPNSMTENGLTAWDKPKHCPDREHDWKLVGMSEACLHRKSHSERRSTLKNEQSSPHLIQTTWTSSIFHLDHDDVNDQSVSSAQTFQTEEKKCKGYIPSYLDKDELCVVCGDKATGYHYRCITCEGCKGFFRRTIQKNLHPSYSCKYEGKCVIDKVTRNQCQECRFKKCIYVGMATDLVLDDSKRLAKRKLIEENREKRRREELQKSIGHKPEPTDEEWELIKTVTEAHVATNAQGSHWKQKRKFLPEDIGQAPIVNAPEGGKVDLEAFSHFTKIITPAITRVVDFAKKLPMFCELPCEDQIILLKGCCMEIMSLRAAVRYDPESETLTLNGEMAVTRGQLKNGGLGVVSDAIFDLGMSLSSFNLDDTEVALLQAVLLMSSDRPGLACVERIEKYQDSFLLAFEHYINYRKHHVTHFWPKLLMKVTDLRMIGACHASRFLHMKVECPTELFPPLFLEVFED

On to `CC/C=C1/OC(=O)c2ccccc21`, for which the max response in test [1] was 0.089%; in test [3] it was -8.24%; in [4] it was 8.95% (inactive); in test [11], -2.48% (inactive); in test [13], 4.48% (inactive). Also, the molecule was called inactive in test [2]. The Potency entry in [5], in test [8], in test [9] and in test [12] was “inactive” in each case. The activation was -1.64% (inactive) in test [6], -0.0092% (inactive) in test [7] and 0.751% (inactive) in test [10].

As for `C[C@@H]1CC2(OC[C@]3(C)O[C@H]23)O[C@H]2C[C@@]3(C)[C@@H]4CC[C@H]5C(C)(C)C(O[C@@H]6OC[C@@H](O)[C@H](O)[C@H]6O)CC[C@@]56C[C@@]46CC[C@]3(C)[C@@H]12` (stereo partly drawn), the result in test [2] and in [16] was inactive. For the same molecule, the activity change % (negative = inhibition) in test [14] was 4.18% (inactive). Besides, the Potency result in [5], in [15], in [8], in test [9], in test [12] and in [17] was “inactive” in each case. For the same molecule, the activation in [6] is -7.18% (inactive); in [7], -1.67% (inactive); in test [10], -1.5% (inactive). Further, the figures for the max response in test [11] and in test [13] were 0.712% (inactive) and -3.07% (inactive), respectively.

As for `CC1CCC2CC1C2(C)C` (stereo not drawn), the max response was -0.475% in [1]; 8.6% in test [3]; 9.66% (inactive) in test [4]; -3.48% (inactive) in [11]; 1.21% (inactive) in test [13]. The result in test [2] and in [16] was inactive. Besides, the activity change % (negative = inhibition) in test [14] was 12.3% (inactive). Also, the values for the activation in test [6], in test [7] and in test [10] were -0.467% (inactive), -0.9% (inactive) and -0.275% (inactive), respectively. For the same molecule, the Potency result in [15], in test [8], in test [9], in [18], in test [12] and in [17] was “inactive” in each case.

For `CCCOCC(C)OCC(C)O` (stereo not drawn), the max response is -0.324% in test [1], -4.87% in test [3], -1.53% (inactive) in test [11] and -10.5% (inactive) in test [13]. The molecule was called inactive in test [2] and in test [16]. In test [14], the activity change % (negative = inhibition) was 6.45% (inactive). Further, the Potency entry in test [5], in test [19], in test [15], in test [8], in [9] and in test [18] was “inactive” each time. The Potency result in test [12] and in [17] was “inactive” in each case. Moreover, the activation is -1.44% (inactive) in [7] and -2.16% (inactive) in test [10].

On to `Clc1ccc(Cl)c(Cl)c1Cl`, for which the max response in test [1] was -17% and 0.458%; in test [3] it was 6.74% and -2.64%; in [11] it was -7.17% (inactive) and 0.0854% (inactive); in test [13], 13.5% (inactive) and -3.85% (inactive). Besides, the result in test [2] and in test [16] was inactive. The activity change % (negative = inhibition) in [14] was 26.9% (inactive). Further, the Potency result in test [5], in [19], in test [9], in [12] and in test [17] was “inactive” each time. In addition, the activation was 0.56% (inactive) and -0.536% (inactive) in test [7]; 0.208% (inactive) and -1.37% (inactive) in [10].

As for `COc1ccc(N=[N+]([O-])c2ccc(OC)cc2)cc1`, the call in test [2] was inactive. For the same molecule, the max response in [3] was -4.97%; in [4] it was -10.1% (inactive); in test [11] it was -3.57% (inactive); in [13], -28.6% (inactive). Besides, the activity change % (negative = inhibition) in test [14] was 11.6% (inactive). Moreover, the Potency result in [5], in test [15] and in [8] was “inactive” each time. Moreover, the Potency in test [19] was 37.6 µM (active); in test [10], 1.12 µM (active). Besides, the activation in [6] was -0.811% (inactive); in test [7] it was 0.0779% (inactive).

Consider `O=Cc1ccccc1Cl`, for which the max response is -11.2% in [1]; 3.56% in [3]; 26.5% (inactive) in test [4]; -3.69% (inactive) in test [11]; -4.5% (inactive) in test [13]. Further, the outcome in test [2] and in [16] was inactive. For the same molecule, the activity change % (negative = inhibition) in test [14] was 5% (inactive). The Potency entry in test [19], in test [15], in test [8], in [9], in test [12] and in test [17] was “inactive” throughout. The activation is -1.13% (inactive) in test [7] and -0.0176% (inactive) in [10].

`NC(=O)c1cccc([N+](=O)[O-])c1`: the max response in test [1] was 2.13%; in test [3], -10.9%; in test [4], -6.67% (inactive); in test [11], 2.42% (inactive); in test [13], -9.57% (inactive). For the same molecule, the molecule was called inactive in test [2] and in test [16]. Also, the Potency result in test [5], in [15], in test [8], in test [9], in test [12] and in test [17] was “inactive” each time. In addition, in test [6], the activation is 8.78% (inactive).
